# Results taken from ChEMBL document CHEMBL3433997, “St. Jude Leishmania screening dataset” (2016).
# Legend:
# Type in all cases: functional
# [1] = biological target: Solute carrier family 2, facilitated glucose transporter member 1 (Homo sapiens) (UniProt P11166); test: ST_JUDE_LEISH: Cytotoxicity at 2uM final concentration against transgenic Leishmania Mexicana promastigotes LmGLUT1 that are glucose transport deficient and complemented with the human glucose transporter GLUT1. Activity is measured by DNA content using SYBR green in vitro
# [2] = biological target: Hexose transporter 1 (Plasmodium falciparum) (UniProt O97467); test: ST_JUDE_LEISH: Cytotoxicity at 2uM final concentration against transgenic Leishmania Mexicana promastigotes LmPfHT that are glucose transport deficient and complemented with the Plasmodium falciparum hexose transporter. Activity is measured by DNA content using SYBR green in vitro
# [3] = biological target: Glucose transporter (Leishmania mexicana) (UniProt O61059); test: ST_JUDE_LEISH: Cytotoxicity at 2uM final concentration against transgenic Leishmania Mexicana promastigotes LmGT2 that are glucose transport deficient and complemented with the L. Mexicana glucose transporter 2. Activity is measured by DNA content using SYBR green in vitro
# Solute carrier family 2, facilitated glucose transporter member 1 (Homo sapiens), sequence (P11166 whole entry): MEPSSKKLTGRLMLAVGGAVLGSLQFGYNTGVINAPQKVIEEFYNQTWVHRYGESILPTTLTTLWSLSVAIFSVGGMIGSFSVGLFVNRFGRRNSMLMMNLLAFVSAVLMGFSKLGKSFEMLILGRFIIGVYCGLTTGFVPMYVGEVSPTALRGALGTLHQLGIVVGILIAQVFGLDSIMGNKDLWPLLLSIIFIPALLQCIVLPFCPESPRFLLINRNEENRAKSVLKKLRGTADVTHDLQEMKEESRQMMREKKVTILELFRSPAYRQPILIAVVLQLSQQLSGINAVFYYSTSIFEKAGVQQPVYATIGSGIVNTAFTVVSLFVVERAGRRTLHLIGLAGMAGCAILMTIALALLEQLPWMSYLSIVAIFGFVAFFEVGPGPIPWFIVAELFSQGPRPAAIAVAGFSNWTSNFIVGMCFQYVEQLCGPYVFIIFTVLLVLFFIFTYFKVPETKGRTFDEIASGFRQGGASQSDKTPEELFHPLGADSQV
compound,measurement,setting,value
CCOC(=O)c1ccc(-c2cnoc2-c2cc(CC)c(OC)cc2O)o1,inhibition,[1],-0.08%
same,inhibition,[2],1.08%
same,inhibition,[3],1.38%
Cn1cncc1C(=O)Nc1cccc(-c2cccc(-c3nc4cc(F)ccc4[nH]3)c2)c1,inhibition,[1],4%
same,inhibition,[2],3.24%
same,inhibition,[3],1.75%
CC(C)N(CC(=O)c1ccc(O)c(C(=O)O)c1)Cc1ccccc1,inhibition,[1],3.53%
same,inhibition,[2],3.51%
same,inhibition,[3],1.67%
Cc1ccc(C(=O)Nc2cccc([N+](=O)[O-])c2)cc1S(=O)(=O)N1CC(C)CC(C)C1 (stereo not drawn),inhibition,[1],6.34%
same,inhibition,[2],5.86%
same,inhibition,[3],0.08%
Cc1ccc(C)c(Cn2ccc3nc(N)nc(N)c32)c1,inhibition,[1],2.05%
same,inhibition,[2],1.94%
same,inhibition,[3],-0.67%
CCc1ccc(-n2cc(C(=O)c3cc(Br)ccc3O)cc(C#N)c2=O)cc1,inhibition,[1],3.35%
same,inhibition,[2],3.08%
same,inhibition,[3],2.28%
CC(C)c1ccc(OCC(O)CN(CCN2CCOCC2)C(=O)Nc2ccc(Br)cc2)cc1 (stereo not drawn),inhibition,[1],7.44%
same,inhibition,[2],5.63%
same,inhibition,[3],9.58%
CN(C)c1cccc2c(S(=O)(=O)Nc3cccc(CCN4CCC(N5CCCCC5)CC4)c3)cccc12,inhibition,[1],0.3%
same,inhibition,[2],-3.51%
same,inhibition,[3],-0.34%
O=S(=O)(Nc1cccc(CCN2CCC(N3CCCCC3)CC2)c1)c1ccc2c(c1)OCCO2,inhibition,[1],1.3%
same,inhibition,[2],4.23%
same,inhibition,[3],8.66%
CC(C)N1CCC(N(Cc2ccc(-c3ccc(C(F)(F)F)cc3)cc2)C(=O)Cn2c(CCc3cccc(F)c3F)cc(=O)c3cn(C)nc32)CC1,inhibition,[1],10.3%
same,inhibition,[2],8.4%
same,inhibition,[3],13%
CC(=O)Nc1ccc(C(=O)Nc2cccc(-c3cccc(-c4nc5cc(F)ccc5[nH]4)c3)c2)cn1,inhibition,[1],7.97%
same,inhibition,[2],10.8%
same,inhibition,[3],3.74%
CCCCCCN1CCCN(Cc2ccc(C(=O)Nc3ccc(CCC)cc3)cc2)CC1,inhibition,[1],9.31%
same,inhibition,[2],7.71%
same,inhibition,[3],7.37%
O=C(Nc1cccc(CN2CCCN(Cc3cccc(Cl)c3)CC2)c1)c1ccc(Br)cc1,inhibition,[1],7.66%
same,inhibition,[2],7.39%
same,inhibition,[3],9.96%
CC(C)(CNCc1ccc(C(F)(F)F)cc1)c1nc(-c2ccnc(N)n2)c(-c2ccc(Cl)c(O)c2)[nH]1,inhibition,[1],1.5%
same,inhibition,[2],0.51%
same,inhibition,[3],2.94%
N#Cc1ccc(CNCCCCCCCNCc2ccc(-c3ccccc3)cc2)cc1,inhibition,[1],4.19%
same,inhibition,[2],5.01%
same,inhibition,[3],5.28%
O=C(/C=C/c1ccc(Cl)c(Cl)c1)NC1CCN(CCCNC(=O)c2cccc(Cl)c2)CC1,inhibition,[1],6.07%
same,inhibition,[2],6.03%
same,inhibition,[3],7.01%
